Laboratory results taken from PubChem BioAssay.
A number with no mark means an inactive call.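 How the source made its calls: active means z-score of at least 1.8 in each of two replicates, scored against plate mean and spread of sample wells; inactive means the rest.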

test: viability rescue of complex I mutant cybrids, primary screen, cell-based, galactose medium, ATP luminescence (AID 1645843); conditions: complex I mutant cybrid cells, 72 h, active compounds read high;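 further: positive z means more ATP and so rescue of galactose-driven cybrid death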

SMILES | z-score
Cc1ccc2c(C(=O)N3CCCCC3)cc(-c3cnn(C(C)C)c3)nc2c1 | -0.385
Cc1ccc(C)c(CNC(=O)Nc2nc(C)ns2)c1 | 0.47
CN(CC1COc2ccccc2O1)C(=O)Nc1nncs1 (centres undefined) | -0.295
OC[C@H](Cc1ccccc1)NC1CCCCCC1 | -0.555
COc1cccc(-n2cc(-c3ccnc(N(C)Cc4cccnc4)n3)cn2)c1 | 0.62
CCCc1cn(C2CCN(C(=O)C(C)N3CCCC3)CC2)nn1 (centres undefined) | -0.35
CC1Cc2cc(C(=O)N3CCC(n4cc(CCO)nn4)CC3)ccc2O1 (centres undefined) | 0.36
CCCCc1cn(C2CCN(C3CCCC(C)(C)C3)CC2)nn1 (centres undefined) | -0.56
CC(C)(O)c1cn(C2CCN(C(=O)C3CC34CCCC4)CC2)nn1 (centres undefined) | -0.475
CCCCC(CC)CN1CCc2[nH]nc(C3CC3)c2C1 (centres undefined) | -0.03
CCCCn1nnnc1NC(=O)N1C2CCCCC1CCC2 | 0.915
CCCC(NC(=O)c1ccc(C#N)cc1)c1ccccc1 (centres undefined) | -0.32
CN1CCN(C2CCCCCC2)CC1CCO (centres undefined) | -0.575
Cc1cc(C)n(CC(C)n2cnc3cccc(C)c3c2=O)n1 (centres undefined) | 0.34
CC(C)(C)c1cn(CC2CCCN(C(=O)c3cn4cccnc4n3)C2)nn1 (centres undefined) | 0.425
CC(C)Oc1cccc(C(=O)N2CCC(Cn3cc(C4CC4)nn3)CC2)c1 | -0.515
COc1nc2c(cc1C(=O)N1CCOc3ccccc31)CCC2 | 0.225
CCCC(CCC)N[C@H](CO)Cc1ccccc1 | -0.345
CCC(CC)C(=O)N1CCC(n2cc(C(C)(C)O)nn2)CC1 | 0.875
Cc1cc(C(F)(F)F)nc(CNC(=O)c2ccc3nccnc3c2)n1 | -0.69
Cc1ccc(F)cc1-c1cccc(C(=O)c2nccn2C)c1 | -0.54
CCCN1CCC(N2CCC(n3cc(-c4ccccc4)nn3)CC2)CC1 | 0.325
CCCCC(CO)NC(C)CCc1ccc(OC)cc1 (centres undefined) | -0.47
CCC1CN(C(=O)c2cc(-c3cnn(C)c3)nc3c(C)cccc23)CCN1C (centres undefined) | -0.31
